# Rows were chosen to be rich in hits. Some 8.7% of all compounds tested hit in one or more screens of this group.
# PostGolgi yeast = phenotypic screen on post-Golgi transport, primary screen; inhibition, % at 10 µM; 98,000 compounds, 0.9% hits; post-Golgi transport phenotypic cell assay;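 also: yeast cells grown in 1536-well plates; yeast grown about 18 h at 30C before absorbance read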
# Cav32 inh = Cav3.2 calcium influx blockers – cell-based, Fluo-4 calcium fluorescence, FDSS, MLSMR library, primary screen; Voltage-dependent T-type calcium channel subunit alpha-1H (Homo sapiens), O95180; Cav3.2-expressing cells; stronger effect = lower value; B-score at 10 µM; 100,000 compounds, 4% hits;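 active = single-dose well whose peak fluorescence ratio is a statistical outlier from its plate by either plate-standardised score or position-corrected B-score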
# TNAP act DEA = human TNAP enzyme activators, primary screen, biochemical, luminescent, intermediate phosphate acceptor level. purified TNAP, CDP-star luminescence, 100 mM DEA, 30 min; stronger effect = higher value; scale: 0 levamisole-inhibited, 1 vehicle-only enzyme. Alkaline phosphatase, tissue-nonspecific isozyme (Homo sapiens), P05186. activation factor at 20 µM. 64,000 tested, under 10 active;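 active = activation factor of at least 2 at 20 µM, relative to controls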
# Target sequence (P05186 whole entry, looked up): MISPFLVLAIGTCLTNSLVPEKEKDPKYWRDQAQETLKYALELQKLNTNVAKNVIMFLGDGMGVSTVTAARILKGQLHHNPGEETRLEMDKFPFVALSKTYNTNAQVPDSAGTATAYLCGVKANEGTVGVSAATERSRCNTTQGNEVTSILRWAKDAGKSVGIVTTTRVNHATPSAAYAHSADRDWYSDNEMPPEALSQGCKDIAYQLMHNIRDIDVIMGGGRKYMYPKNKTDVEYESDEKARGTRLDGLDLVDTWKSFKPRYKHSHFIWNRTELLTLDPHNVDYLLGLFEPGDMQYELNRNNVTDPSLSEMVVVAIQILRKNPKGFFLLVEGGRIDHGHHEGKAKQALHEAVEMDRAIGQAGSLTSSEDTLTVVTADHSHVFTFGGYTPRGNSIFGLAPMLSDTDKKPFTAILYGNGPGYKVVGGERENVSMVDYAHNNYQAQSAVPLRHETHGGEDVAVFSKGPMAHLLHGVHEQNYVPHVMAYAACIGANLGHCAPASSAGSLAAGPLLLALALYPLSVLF
# PostGolgi ctrl = growth inhibition of yeast control strain, primary screen, counter-screen for post-Golgi transport modulator project; efflux-deficient yeast background strain, growth absorbance A615, 16 h; inhibition, % at 10 µM; 98,000 compounds, 5% hits; AID 738, 2007
# Smad3 FoxH1 inh = Smad3/FoxH1 peptide binding inhibitors, primary screen, biochemical, TR-FRET. inhibition, % at 25 µM. Mothers against decapentaplegic homolog 3 (Homo sapiens), P84022. 88,000 compounds, 0.29% hits. TR-FRET Smad3/Dy647-FoxH1 peptide binding, europium anti-His;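 active = compounds that reduce the energy-transfer binding signal between the protein and its labelled peptide by more than half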;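 also: 0% = Smad3 plus labelled peptide maximal FRET and 100% = peptide-only background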
# hDAT+cocaine = changed hDAT dopamine uptake under cocaine IC80, either direction, primary screen, cocaine antagonist project, cell-based, LLC-PK1 hDAT, [14C]-dopamine uptake, MLSMR. 110,000 compounds, 1.3% hits. AID 449768, 2010. LLC-PK1 hDAT cells, [14C]-dopamine uptake with cocaine IC80; actives deviate in either direction. Sodium-dependent dopamine transporter (Homo sapiens), Q01959. B-score at 10 µM;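 active = Z score or B-score, a plate-position-corrected score, falls beyond the plate's 99.7% confidence bounds, in either direction; inactive = both scores lie inside the 99.7% bounds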;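 also: scored against the spread of the other compound wells on the same plate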
# * hit, by the source's call; . = no result shown. Rule as the data show it, unless noted: active = inhibition above about 30%; inactive = the rest.
SMILES,PostGolgi yeast,Cav32 inh,TNAP act DEA,PostGolgi ctrl,Smad3 FoxH1 inh,hDAT+cocaine
COc1cc([C@H]2[C@@H]3CCCC[C@]3(O)CCN2CC(=O)Nc2ccc(C)cc2)ccc1O,-7,-0.46,1,5,10,0.61
O=C(Nc1ccccc1)OCN1C(=O)c2ccccc2C1=O,2,-0.57,.,3,.,0.0053
Cc1cccc(CS(=O)(=O)Cc2ccc(C(=O)NCCCN3CCCC3)o2)c1,33*,-0.071,.,-9,-2,-0.44
O=C(Nc1sc2c(c1C(=O)c1ccc(Cl)cc1)CCCC2)c1cccnc1,8,-0.56,.,40*,.,0.44
CCOc1ccccc1-n1c(COc2ccccc2)nnc1SCC(N)=O,-1,1.2,0.9,1,2,-0.087
CC1(C)CC(=O)C(C=NCC2CCN(C(=O)Nc3ccc(Cl)c(Cl)c3)CC2)=C(O)C1,11,-3.3*,.,38*,-8,-0.54
COc1ccccc1/C=C1\SC(=O)N(CCC(=O)NNC(=O)c2ccccc2Cl)C1=O,-5,0.46,.,2,.,1.4
O=C(CSc1nnnn1-c1ccc(F)cc1)Nc1nc2ccccc2s1,-7,-0.74,.,9,-1,0.07
O=C(CN1CCN(c2ccc(F)cc2)CC1)N1CCC(Cc2ccccc2)CC1,2,-0.53,1,31*,15,0.019
CCCn1nc(-c2ccccc2)c2nc3ccccc3nc21,-6,-2.2,1,4,1,0.15
COc1ccc(Cc2nnc(SCc3c(C)noc3C)n2C2CCCCC2)cc1OC,-3,-0.048,0.9,2,3,0.1
Cc1c(NC(=O)Nc2c(Cl)cccc2Cl)c(=O)n(-c2ccccc2)n1C,.,.,.,.,10,.
COc1cccc(Cn2cnc3c(NS(=O)(=O)c4cccc(Cl)c4Cl)c(C)c(C)cc32)c1,2,-5.4*,.,15,.,-0.055
Cc1cccc(OCCCCc2c(C)n[nH]c2C)c1C,8,-3.1,1.2,38*,-2,0.36
O=C(Nc1nccs1)c1ccc(S(=O)(=O)NCC2CCCCC2)cc1,18,-1.4,0.9,41*,2,.
CCOc1ccc(OCc2ccc(C(=O)N3CCc4ccccc4C3)o2)cc1,-11,-2.8*,.,14,.,1.3
CCn1c(SCC(=O)N2CCN(c3ccc(F)cc3)CC2)nc2ccccc2c1=O,2,0.93,1,37*,15,-0.84
CC(C)Cn1c(=O)c(C(=O)Nc2cnccn2)c(O)c2ccccc21,6,.,1,39*,-5,-0.093
COc1ccc(-c2n[nH]c(C)c2-c2ccc(Cl)cc2)c(O)c1OC,0,-0.92,1.3,51*,-7,-0.02
COCCNC(=O)C(c1ccc(C)o1)N(CC1CCCO1)C(=O)Cn1nnc2ccccc21 (configuration not stated),-2,-0.088,0.9,26,-5,-0.099
O=C(C1=C[C@H](C2CCCCC2)C[C@H](OCCCCO)O1)N1CCN(Cc2ccc3c(c2)OCO3)CC1,.,-2.4,.,.,.,2.2*
COc1ccc(C2CC(c3ccc(Cl)cc3)Nc3nc(NC(=O)c4ccco4)nn32)cc1 (configuration not stated),.,-3.9*,0.9,.,10,0.33
O=C(O)c1c[nH]c2ccc(S(=O)(=O)N3CCOCC3)cc12,-4,-1.3,0.9,-4,7,-0.4
C#C[C@]1(O)CCC2C3CCC4=Cc5oncc5CC4(C)C3CCC21C (some centres not stated),.,-4.8*,.,.,.,-0.6
CSc1ccc(S(=O)(=O)Nc2ccc(F)cc2)cc1,-4,-5.1*,0.9,5,23,-0.45
SMILES,PostGolgi yeast,Cav32 inh,TNAP act DEA,PostGolgi ctrl,Smad3 FoxH1 inh,hDAT+cocaine
Cn1c(-c2ccccc2)cc2c3no[n+]([O-])c3ccc21,74*,-0.025,1,94*,1,0.82
Cc1ccccc1Nc1nnc(SCC(=O)NC(=O)NCc2ccco2)s1,-2,.,0.9,3,5,.
O=C(O)c1cccc(CSc2nc(-c3ccc(Cl)cc3)cc(C(F)(F)F)n2)c1,-1,-2.6,.,6,.,3*
CCCNC(=O)NC(=O)COc1c(F)c(F)cc(F)c1F,-1,.,.,14,-9,0.22
CN(Cc1ccccc1)C(=O)COC(=O)c1ccc2c(c1)OCO2,-9,.,0.9,7,2,0.09
CC(=O)N1CCc2cc(S(=O)(=O)CCC(=O)Nc3cccc(F)c3)ccc21,.,0.0048,0.9,.,11,0.47
CN1C[C@H](C(=O)NC2(C)OC3(O)[C@@H]4CCCN4C(=O)[C@H](Cc4ccccc4)N3C2=O)CC2c3cccc4[nH]cc(c34)C[C@H]21 (some centres not stated),.,0.7,.,.,.,4*
Cc1cccc(-c2noc(CN(C(=O)CCc3ccccc3)C(C)C)n2)c1,-3,-3.5,0.9,28,-5,0.62
COC(=O)CCC(=O)NNC(=O)CCCOc1ccc(Cl)cc1Cl,2,-0.095,.,7,.,-0.54
Cc1cc(/C=N/n2cnnc2)c(C)n1-c1ccc(OCc2ccc(F)cc2)cc1,-1,.,1,61*,9,0.032
O=C1CC(c2cccs2)c2cc3c(cc2N1)OCO3 (configuration not stated),-5,.,0.9,16,2,0.15
Cc1cc(OCc2nn[nH]n2)c2c(C)c(Cc3ccccc3)c(=O)oc2c1,-3,0.84,0.9,32*,2,-0.45
Cc1c(C(=O)NCc2cccnc2)oc2ccc(S(=O)(=O)N3CCCCCC3)cc12,-1,-0.68,0.9,42*,4,0.95
Cc1ccc(C(=O)c2ccc([N+](=O)[O-])cc2)c(C)c1,5,0.14,.,2,10,-0.94
C/C=C\C(=O)Nc1cccc(C2=NOC3(C2)C[C@@H](C(N)=O)N(C(=O)CCCCC)C3)c1 (some centres not stated),.,0.0099,.,.,.,0.071
Cc1cccc2c1NC(=O)C2(c1ccc(O)cc1)c1ccc(O)cc1,6,-5.1*,.,11,.,1.5
COC(=O)c1c(C)oc(C)c(C(=O)OC)c1=O,-6,-0.077,1,0,2,0.14
Cc1ccc(SCC2(O)CCN(S(=O)(=O)c3ccc(Cl)cc3)CC2)cc1,3,-6.1*,.,20,.,0.099
Cc1cc(C)c(C(=O)CSc2nnc(-c3ccccc3Br)o2)cc1C,9,-1.1,0.9,-1,2,0.84
COC(=O)Cn1cccc1C(=O)c1ccccc1,2,0.17,.,24,5,-1.5
CC(C)(C)NC(=O)C(c1ccccc1)N(C(=O)c1ccco1)C1CC1 (configuration not stated),-5,0.24,0.9,1,-6,0.52
O=S(=O)(N/N=C1/CC(c2ccccc2)Oc2ccccc21)c1ccc(Br)cc1 (configuration not stated),-5,.,.,38*,.,-0.97
CCOC(=O)/C(C#N)=C1/C=Cc2ccccc2N1CC,6,-0.62,0.8,-3,-2,0.018
